From ChEMBL document CHEMBL1157539, “Thousands of chemical starting points for antimalarial lead identification” (Nature, 2010) come the findings set out here.

Format in all cases: functional
Assay [1] relates to Plasmodium falciparum. Kind of assay: GSK_TCMDC: Inhibition of Plasmodium falciparum 3D7 in whole red blood cells, using parasite LDH activity as an index of growth. Test compounds present at 2uM.
For assay [2], the system named is Plasmodium falciparum. Kind of assay: GSK_TCMDC: Inhibition of Plasmodium falciparum Dd2 in whole red blood cells, using parasite LDH activity as an index of growth. Test compounds present at 2uM.
Assay [3] concerns HepG2. Kind of assay: GSK_TCMDC: Percent inhibition of human HepG2 cell line. Test compounds present at 10uM.

Several values for one entry are separate records, joined by “and”; a condition that tells them apart may be missing. Identical values can stand only once.

The term Inhibition denotes the percentage by which the read-out fell short of the control. Consider `CC(C)n1ncc2c(C(=O)Nc3ccc(C#N)c(Cl)c3)cc(C3CC3)nc21`, for which the figures for the Inhibition in assay [1], in assay [2] and in assay [3] were 93%, 15% and 20%, respectively.
Consider `Cc1ccc(CC(C)NC[C@H](O)c2cccc(Cl)c2)cc1` (some centres not stated), for which the results for the Inhibition in assay [1], in assay [2] and in assay [3] were 93%, 64% and 0%, respectively.
As to `O=C(COc1ccc(Cl)cc1)N1CCC(CN2CCC(c3c[nH]c4ccccc34)CC2)CC1`, the Inhibition stood at 89% in assay [1], 13% in assay [2] and 48% in assay [3].
For `CN(c1cc(NC(=O)c2cccs2)ccn1)C1CCN(Cc2cccc(C#N)c2)CC1.O=C(O)C(F)(F)F`, the Inhibition in assay [1] was 90%; in assay [2], 69%; in assay [3] it was 59%.
Consider `C/C=C1\CN2CC[C@H]1C[C@H]2[C@H](O)c1ccnc2ccc(OC)cc12`, for which the Inhibition stood at 100% in assay [1], 45% in assay [2] and 0% in assay [3].
The matching figures for `Oc1ccc(CN2CCN(CCOC(c3ccccc3)c3ccc(Cl)cc3)CC2)cc1Cl` (configuration not stated): 98%, 97% and 11%.
For the molecule `COC(=O)c1ccc(CC(C)NCC(O)c2cccc(I)c2)cc1` (configuration not stated), the Inhibition in assay [1] is recorded as 87%; in assay [2], 54%; in assay [3], 15%.
For `CC(Cc1ccc(SC(C)C)cc1)NCC(O)c1cccc(Cl)c1.Cl` (configuration not stated), the Inhibition in assay [1] amounted to 99%; in assay [2] it was 97%; in assay [3], 5%.
Turning to `O=C(/C=C/c1ccc(Cl)c(Cl)c1)NC1CCC(CN2CCC(c3c[nH]c4cc(O)ccc34)CC2)CC1` (configuration not stated), the results for the Inhibition in assay [1], in assay [2] and in assay [3] were 100%, 98% and 18%, respectively.
Take `O=C(c1cc(C(=O)NCc2ccc(Cl)cc2)c(=O)n(Cc2ccc(Cl)cc2)c1)c1cc(Cl)ccc1O`: the Inhibition was found to be 80% in assay [1], 4% in assay [2] and 6% in assay [3].
With `CCN(CC)CCN1C(=O)C(O)(c2ccccc2Cl)c2c1cc(C#N)cc2C(F)(F)F` (configuration not stated), the Inhibition in assay [1] is given as 88%; in assay [2], 19%; in assay [3], 21%.
For the molecule `CN(Cc1ccccc1)C1CCN(CCc2c[nH]c3ccc(F)cc23)CC1.O=C(O)C(F)(F)F`, the values for the Inhibition in assay [1], in assay [2] and in assay [3] were 100%, 91% and 28%, respectively.
For `COC(=O)c1ccc(CC(C)NCC(O)c2cccc(Oc3cccc(C(F)(F)F)c3)c2)cc1.Cl` (configuration not stated) the same measures were 91%, 73% and 19%.
For `O=C(/C=C/C=C/c1ccccc1)NC1CCC(CN2CCC(c3c[nH]c4ccccc34)CC2)CC1` (configuration not stated), the Inhibition in assay [1] amounted to 100%; in assay [2] it was 66%; in assay [3] it was 49%.
For the molecule `CC(Cc1ccc(OCc2ccc(CCN(C)C)cc2)cc1)NCCc1cccc(Cl)c1` (configuration not stated), the Inhibition in assay [1] came to 100%; in assay [2], 78%; in assay [3], 42%.
On to `CCCCCNC(=N)N/N=C/c1c[nH]c2ccc(OC)cc12.Cl`, for which the figures for the Inhibition in assay [1], in assay [2] and in assay [3] were 86%, 2% and 16%, respectively.
Take `O=C(NC1CCC(CN2CCC(c3c[nH]c4ccccc34)CC2)CC1)c1cc2ccccc2s1` (configuration not stated): the Inhibition was 98% and 100% in assay [1]; 68% and 43% in assay [2]; 44% in assay [3].
Regarding `O=C(/C=C/c1cccs1)NC1CCC(CN2CCC(c3c[nH]c4ccccc34)CC2)CC1` (configuration not stated), the Inhibition was 82% in assay [1], 29% in assay [2] and 33% in assay [3].
Consider `Oc1ccc(Cl)cc1CN1CCC(CCOC(c2ccccc2)c2ccc(Cl)cc2)CC1` (configuration not stated), for which the Inhibition in assay [1] stood at 98%; in assay [2] it was 100%; in assay [3], 32%.
Regarding `Cn1nc(C(F)(F)F)cc1-c1ccc(C(=O)NC2CCC(CN3CCC(c4c[nH]c5ccccc45)CC3)CC2)s1` (configuration not stated), the Inhibition in assay [1] is 100%; in assay [2] it was 97%; in assay [3] it was 45%.
`CC[C@H]1CN2CC[C@H]1C[C@H]2[C@@H](O)c1cc(OCCCN(C)C)nc2ccc(OC)cc12`: the Inhibition in assay [1] amounted to 99%; in assay [2], 8%; in assay [3], 0%.
For `CCCCCCC(CC)c1cc(O)c2c(c1)OC(C)(C)c1ccncc1-2.Cl` (configuration not stated) the same measures were 94%, 52% and 0%.
For the molecule `CN(C(=O)OCc1ccccc1)C1CCC(CCN2CCC3(CC2)C(=O)NCN3c2cccc(C(F)(F)F)c2)(c2ccccc2)CC1` (configuration not stated), the Inhibition in assay [1] came out at 80%; in assay [2], 72%; in assay [3], 19%.
Take `CC(Cc1ccc(OC2CCCCC2)cc1)NCC(O)c1cccc(Cl)c1.Cl` (configuration not stated): the Inhibition was determined as 99% in assay [1], 99% in assay [2] and 66% in assay [3].
With `Cn1nc(-c2ccc(S(=O)(=O)NC3CCC(CN4CCC(c5c[nH]c6ccccc56)CC4)CC3)s2)cc1C(F)(F)F` (configuration not stated), the Inhibition in assay [1] is 96% and 98%; in assay [2] it was 24% and 29%; in assay [3] it was 35% and 38%.
Turning to `O=C(NCc1ccccc1)c1nn(CCCN2CCC3(CC2)C(=O)NCN3c2ccccc2)cc1-c1ccc(Cl)c(Cl)c1`, the Inhibition came to 88% in assay [1], 21% in assay [2] and 6% in assay [3].
The matching figures for `COc1cccc(O)c1CNCC(O)c1cccc(C(F)(F)F)c1` (configuration not stated): 98%, 96% and 31%.
The matching figures for `Cc1cccc2c(C3CCN(CC4CCC(NC(=O)/C=C/c5ccc(Cl)c(Cl)c5)CC4)CC3)c[nH]c12` (configuration not stated): 92%, 49% and 97%.
For `Br.COC(=O)c1ccc(CC(C)NCC(O)c2cccc(SC(F)(F)F)c2)cc1` (configuration not stated) the same measures were 96%, 72% and 7%.
With `S=C(Nc1ccccc1Cl)NC1CCC(CN2CCC(c3c[nH]c4ccccc34)CC2)CC1` (configuration not stated), the Inhibition in assay [1] is 90%; in assay [2], 12%; in assay [3], 31%.
For the molecule `CN(c1cc(NC(=O)c2ccc(F)cc2)ccn1)C1CCN(Cc2cccc(O)c2)CC1.O=C(O)C(F)(F)F`, the results for the Inhibition in assay [1], in assay [2] and in assay [3] were 100%, 82% and 3%, respectively.
For `CN1C(=O)[C@H](NC(=O)[C@@H](Cc2ccccc2)NC(=S)Nc2ccccc2)N=C(c2ccccc2)c2ccccc21` the same measures were 86%, 23% and 0%.
The matching figures for `Cc1[nH]c2cc(Cl)ccc2c1C1=CCN(CCN2CCOc3c(Br)cccc3C2=O)CC1.Cl`: 90%, 58% and 1%.
Consider `Cc1c(C(=O)NC2CCC(CN3CCC(c4c[nH]c5ccccc45)CC3)CC2)cnn1-c1c(Cl)cc(Cl)cc1Cl` (configuration not stated), for which the Inhibition in assay [1] is recorded as 100%; in assay [2] it was 97%; in assay [3], 53%.
